High-throughput results (PubChem)
In the library only some 2.8% were active in any assay of this set; here they are far more common.
PAFAH1B3 inh – inhibitors of human PAFAH1B3. recombinant PAFAH1B3, FP-rhodamine probe, fluorescence polarization. inhibition, % at 3.39 µM. 0.28% of 340,000 active;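 active = inhibition above the screen-wide average of all tested compounds plus 3 SD, cut at about 25% in these data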;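 also: 0% = enzyme with DMSO only and 100% = wells lacking PAFAH1B3 protein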
Target sequence (Q15102 whole entry, looked up): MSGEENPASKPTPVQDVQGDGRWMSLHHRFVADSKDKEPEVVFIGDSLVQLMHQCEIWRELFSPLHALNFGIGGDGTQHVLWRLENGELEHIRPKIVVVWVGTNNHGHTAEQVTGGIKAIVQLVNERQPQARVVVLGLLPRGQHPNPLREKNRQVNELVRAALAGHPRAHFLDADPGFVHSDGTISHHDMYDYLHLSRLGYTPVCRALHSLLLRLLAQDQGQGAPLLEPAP
pPAFAH FP inh – pPAFAH (human) enzyme inhibition | Q13093 | recombinant pPAFAH, FP-rhodamine probe fluorescence polarization | inhibition, % at 3.39 µM | 1.5% of 330,000 active | AID 463082;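 active = inhibition above the mean inhibition across the screen plus 3 SD, cut at about 25% in these data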;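 also: inhibitors block binding of the rhodamine activity-based probe so polarization drops; 0% = enzyme with DMSO and 100% = wells lacking pPAFAH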
Target sequence (Q13093 whole entry, looked up): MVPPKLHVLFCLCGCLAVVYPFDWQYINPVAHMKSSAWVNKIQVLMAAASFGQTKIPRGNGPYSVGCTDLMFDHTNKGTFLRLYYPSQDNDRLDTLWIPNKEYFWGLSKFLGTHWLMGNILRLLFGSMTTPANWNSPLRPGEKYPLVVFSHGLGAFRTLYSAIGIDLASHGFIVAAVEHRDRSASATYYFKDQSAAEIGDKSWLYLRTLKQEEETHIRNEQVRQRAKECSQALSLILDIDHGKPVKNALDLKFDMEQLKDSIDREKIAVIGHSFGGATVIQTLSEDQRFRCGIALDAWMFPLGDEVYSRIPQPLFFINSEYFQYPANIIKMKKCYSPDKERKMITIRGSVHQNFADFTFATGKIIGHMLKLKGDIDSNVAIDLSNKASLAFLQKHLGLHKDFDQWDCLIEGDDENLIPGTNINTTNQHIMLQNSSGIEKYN
PAFAH2 FP inh – inhibitors of human PAFAH2; inhibition, % at 3.39 µM; Q99487; AID 492956; 0.99% of 340,000 active; recombinant PAFAH2, FP-rhodamine activity probe, fluorescence polarization;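 active = inhibition above the mean over all tested compounds plus 3 SD, cut at about 30% in these data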;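 also: inhibitors block probe labeling of enzyme so polarization drops; 0% = enzyme with DMSO and 100% = wells lacking PAFAH2 protein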
Fam108B inh – counter-screen for RBBP9 inhibitors: inhibitors of mouse Fam108B | 0.33% of 300,000 active | recombinant Fam108B, FP-Rh probe fluorescence polarization | inhibition, % at 9.51 µM;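 active = inhibition above the screen mean inhibition plus 3 SD, computed separately per campaign, cut at about 18% in these data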;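 also: inhibitors lower polarization as less probe binds the enzyme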
PAFAH1B2 inh – inhibitors of human PAFAH1B2. recombinant PAFAH1B2, FP-rhodamine activity probe, fluorescence polarization. inhibition, % at 3.39 µM. 1.2% of 340,000 active. AID 492953;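 active = inhibition above the mean of all tested compounds plus 3 SD, cut at about 24% in these data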;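 also: 0% = enzyme with DMSO and 100% = wells lacking PAFAH1B2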
PME-1 inh – PME-1 (human) inhibition; Q9Y570; AID 2130; recombinant PME-1, FP-Rh probe fluorescence polarization; 0.53% of 320,000 active; inhibition, % at 5.9 µM;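 active = inhibition above the campaign mean of all compounds plus 3 SD, cut at about 26% in these data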;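 also: competitive labeling of PME-1 active site by serine hydrolase directed probe; 0% = PME-1 with DMSO and 100% = wells lacking PME-1 enzyme; inhibitors block probe labeling so polarization falls and inhibition rises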
Active calls of the source: *; nt = no result given.

SMILES | PAFAH1B3 inh | pPAFAH FP inh | PAFAH2 FP inh | Fam108B inh | PAFAH1B2 inh | PME-1 inh
COc1ccc(-n2c(SC3CCOC3=O)nc3ccccc32)cc1 (centres undefined) | -2.4 | 30.9* | -2.1 | -1.8 | 3.9 | -8.0
CCN(C(=O)CSc1nc2cc(C(F)(F)F)ccc2n1Cc1ccccc1)C1CCS(=O)(=O)C1 (centres undefined) | 8.0 | 29.1* | 5.8 | 2.5 | -2.1 | 1.8
C[C@@]12C(=O)Nc3cc(Cl)ccc3C(=O)N1[C@H]1c3cc(Br)ccc3OC[C@@H]1[C@@H]2c1ccccc1 | -32.3 | -15.8 | -40.5 | -37.4 | -14.1 | -46.2
CCC(OC(=O)c1ccco1)C(=O)NC1CCCC1 (centres undefined) | 1.9 | 2.1 | -0.2 | 0.0 | 3.3 | -0.9
COc1ccc(N(CC(=O)NCc2ccc(F)cc2)C(=O)Cn2nnc(-c3ccc(C)o3)n2)cc1OC | 0.6 | 5.2 | 8.1 | -0.4 | 3.5 | -0.8
O=C(Nc1ccc(C(=O)N2CCC(N3CCCC3)CC2)cc1)c1ccc(Br)o1 | 6.3 | -0.1 | -3.2 | -1.3 | 3.5 | -5.6
COC(=O)c1ccccc1CSc1nsc(/C=C/N(C)C)c1C#N | 6.2 | 28.2* | -1.2 | 3.0 | 4.0 | 5.0
CC1CCCCC1NC(=O)c1c(O)nc2ccccn2c1=O (centres undefined) | -3.5 | 4.9 | 3.7 | -3.1 | -1.0 | -1.5
COC(=O)c1sc2nc(C)cc(C)c2c1N | 5.6 | 2.8 | 0.0 | -0.5 | 1.9 | -0.8
CCCCCOC(=O)Cn1c(N2CCCCCC2)nc2c1c(=O)[nH]c(=O)n2C | 10.1 | -1.0 | 0.8 | 3.7 | 1.7 | 8.7
CC(=O)c1cccc(NC(=O)C(C)N(C)CC(=O)Nc2ccc(Cl)cc2)c1 (centres undefined) | 2.0 | 5.0 | 0.2 | 1.0 | 6.5 | 0.5
CC(C)(C)c1ccc(-n2ncc3c2CCCC3NC(=O)C2(C(N)=O)CC2)cc1 (centres undefined) | 3.8 | 3.6 | -2.5 | -5.4 | 4.8 | -4.5
C[C@H](NC(=O)c1ccco1)C(=O)NNC(=O)c1ccc(F)cc1 | 13.1 | -0.5 | -4.1 | nt | -1.1 | nt
CCOC(=O)N1CCN(S(=O)(=O)c2ccc(C(=O)NNc3nc4cc(C)cc(C)c4s3)cc2)CC1 | 15.6 | 28.0* | 14.2 | 6.5 | 2.4 | 4.0
Cc1cnc(NC(=O)C2(c3ccccc3)CC2)s1 | 6.7 | 2.8 | 1.4 | -0.8 | 28.6* | -0.1
CCN(CC)C(=O)[C@H]1C[C@H](CC(=O)NCCc2ccccn2)C(=O)N2CCc3c([nH]c4cc(CCC(=O)N(C)C)ccc34)[C@]12C | 3.8 | 2.6 | -1.7 | nt | 2.2 | nt
O=c1[nH]c2cc(Cl)ccc2c(O)c1-c1cccc(Oc2ccccc2)c1 | 3.8 | -5.0 | 9.1 | -2.1 | 31.6* | 2.9
COc1cc(/C=N/NC(=O)c2sc3nc(C)cc(C)c3c2N)ccc1O | nt | 31.1* | nt | 3.3 | nt | 17.7
Cc1ccc(C(=O)NNC(=O)Cn2ccc(C(F)(F)F)n2)o1 | 11.2 | 0.4 | -0.5 | -0.1 | -1.1 | -4.7
NS(=O)(=O)c1ccc(CNC(=O)c2ccncc2)cc1 | -7.1 | 2.8 | 1.6 | 0.9 | 0.6 | -2.0
O=C(O)CCN1C(=O)/C(=C\c2ccncc2)SC1=S | 5.0 | 0.8 | 1.6 | 4.1 | -4.0 | -1.9
CC1C/C(=C/c2ccco2)C(=O)/C(=C/c2ccco2)C1 (centres undefined) | nt | 47.7* | nt | 1.1 | nt | -1.2
COc1cc(F)cc(-c2ccc3c(c2)c(C#Cc2ccsc2)c(-c2cc(OC)cc(OC)c2)n3C)c1 | 11.9 | -2.9 | -8.4 | nt | -1.7 | nt
CCNC(=O)NC(=O)C(C)N1C(=O)NC(c2ccccc2)(c2ccccc2)C1=O (centres undefined) | -2.1 | 4.4 | -17.2 | 0.2 | 3.8 | 3.5
O=C(O)CC/C(=C\c1ccc(N2CCOCC2)c([N+](=O)[O-])c1)c1nc2ccccc2s1 | 0.2 | nt | 1.7 | nt | 91.7* | nt
SMILES | PAFAH1B3 inh | pPAFAH FP inh | PAFAH2 FP inh | Fam108B inh | PAFAH1B2 inh | PME-1 inh
Cc1ccc(NC(=O)O/N=C/c2ccc(Br)cc2)cc1 | 3.6 | 7.7 | -2.9 | -2.5 | 57.5* | -11.0
CC1=CCC(C(=O)O)C(C(=O)Nc2ccc(-c3nc4ccc(C)cc4s3)cc2)C1 (centres undefined) | -4.1 | 33.7* | -4.3 | -2.9 | 1.0 | -10.0
CC(C)[C@H](N)c1nnc(SCc2ccc(Cl)cc2)o1 | 6.5 | -1.3 | -6.3 | -0.7 | 34.2* | -0.4
Cc1nc2c(o1)C(=O)c1ccccc1C2=Nc1ccccc1 | 13.5 | nt | 1.6 | nt | 0.1 | nt
C[C@@H]1O[C@@H](O[C@H]2[C@H](O)[C@@H](O)[C@H](Oc3c(-c4ccc(O)cc4)oc4cc(O)cc(O)c4c3=O)O[C@@H]2CO)[C@H](O)[C@H](O)[C@H]1O | 6.5 | 8.6 | 3.3 | nt | 1.5 | nt
COc1ccc2c(c1)O[C@@H](c1cccc(C(F)(F)F)c1)[C@H](O)C2=O | 12.9 | 4.9 | 71.5* | 3.1 | 5.6 | -2.1
Cc1ccccc1NS(=O)(=O)c1ccc(C(=O)NCC(c2ccco2)N2CCCCC2)cc1 (centres undefined) | -1.4 | 33.5* | -0.6 | -0.1 | 6.2 | -2.1
Cc1ccc(NS(=O)(=O)c2ccc(/C=C/C(=O)O)cc2)cc1Cl | -2.9 | 28.8* | 9.7 | 1.8 | 14.4 | 4.6
COc1ccccc1NC(=O)CCCCCN1C(=O)c2cccc([N+](=O)[O-])c2C1=O | -7.1 | 1.8 | 4.1 | 0.0 | 1.5 | -0.3
O=C(CSc1nnc(SCc2cccc3ccccc23)s1)N/N=C/c1c[nH]c2ccccc12 | 8.9 | 9.1 | -11.8 | 33.5* | 26.4* | 26.4*
CCOc1ccc(CN(C)CC(=O)Nc2cccc(S(=O)(=O)N(C)c3ccccc3)c2)cc1 | 0.9 | 27.9* | -3.3 | -4.4 | 1.1 | 6.0
CCCCn1c(O)c(/C=C/C=C/C=Nc2ccccc2)sc1=S | -10.9 | 29.7* | 2.1 | -28.8 | -9.1 | -18.5
Cc1ccc2c(c1)C(=O)C(=O)N2Cc1ccc(Cl)cc1 | 0.4 | 7.5 | -8.3 | nt | -0.5 | nt
O=C(N/N=C/c1cccc([N+](=O)[O-])c1)c1cc[n+](CCO)cc1 | 8.7 | -1.1 | 4.8 | 1.5 | 1.4 | -2.4
COc1cc(/C=N/NC(=O)/C(=C\c2ccc([N+](=O)[O-])cc2)NC(=O)c2ccccc2)cc(OC)c1O | 17.3 | 12.9 | 2.5 | 2.9 | 1.4 | 4.8
O=C(COC(=O)c1cccnc1Nc1cccc(C(F)(F)F)c1)NC1CCS(=O)(=O)C1 (centres undefined) | -2.2 | 6.5 | -0.7 | 6.1 | -0.3 | 4.0
O=C(Nc1ccc(Br)cc1)c1cccc(S(=O)(=O)Nc2cnc3ccccc3c2)c1 | -1.0 | 27.1* | 2.6 | 1.6 | -4.5 | -4.8
CC(=O)Nc1ccc(NCc2cccs2)cc1 | 0.9 | -0.8 | -6.8 | 0.6 | 6.1 | -1.2
CCn1cnc2c([N+](=O)[O-])c(NS(=O)(=O)c3ccc(C)cc3)ccc21 | 3.1 | 3.7 | -2.8 | -2.1 | 7.8 | 3.8
C=CCn1c(-c2cccn(Cc3ccc(Cl)cc3)c2=O)n[nH]c1=S | 4.4 | 4.3 | -0.2 | 0.3 | 33.0* | -0.9
